# MITF primary = MITF inhibitors, primary screen, biochemical, AlphaScreen, human; AlphaScreen MITF homodimerization, bead proximity signal; inhibition, % at 2.6 µM; 0.91% of 650,000 active; in the data active = inhibition above about 50%;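 note: 0% = vehicle wells with protein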
# Target sequence (O75030 whole entry, looked up): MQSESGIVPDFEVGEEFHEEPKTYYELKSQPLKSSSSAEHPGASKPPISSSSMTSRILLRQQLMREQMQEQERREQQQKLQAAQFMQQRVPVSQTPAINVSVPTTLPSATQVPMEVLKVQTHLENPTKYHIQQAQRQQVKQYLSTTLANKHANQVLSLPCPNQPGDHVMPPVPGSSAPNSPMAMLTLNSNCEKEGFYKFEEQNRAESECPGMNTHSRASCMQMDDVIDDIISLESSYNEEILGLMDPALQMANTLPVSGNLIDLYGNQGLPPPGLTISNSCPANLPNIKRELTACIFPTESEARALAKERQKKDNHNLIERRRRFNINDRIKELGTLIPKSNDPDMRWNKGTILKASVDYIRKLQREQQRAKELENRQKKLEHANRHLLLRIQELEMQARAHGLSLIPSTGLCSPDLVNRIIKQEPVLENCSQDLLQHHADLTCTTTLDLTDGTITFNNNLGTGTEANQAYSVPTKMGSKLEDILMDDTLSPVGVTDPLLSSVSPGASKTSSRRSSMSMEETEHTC
# TEAD-YAP inh = TEAD-YAP interaction inhibition, primary screen, TEAD-YAP interaction inhibitor project, luminescence, HEK-TIYL cells | 1.4% of 640,000 active | inhibition, % at 9.12 µM | AID 1259422, 2018 | TEAD-Gal4/YAP UAS-luciferase luminescence; in the data active = inhibition above about 32%;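 note: 0% = median of test compound wells and 100% = reference inhibitor wells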
# FBW7 activator = FBW7 E3 ligase activators, primary screen, biochemical, AlphaScreen, human; normalized activity (activation), % at 26.1 µM; F-box/WD repeat-containing protein 7 (Homo sapiens), Q969H0; AID 1259310, 2017; AlphaScreen FBW7–phospho-cyclin E peptide binding, activator screen; 0.13% of 650,000 active; in the data active = normalized activity above about 1.9%;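 note: purified mutant Fbw7 with reduced substrate affinity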
# GPR151 ag = activators of human GPR151, primary screen, cell-based, PathHunter beta-arrestin, luminescence; G-protein coupled receptor 151 (Homo sapiens), Q8TDV0; PathHunter beta-arrestin GPR151 cells; activation, % at 11.2 µM; 1% of 650,000 active; in the data active = activation above about 4.9%;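 note: 0% = median of compound wells and 100% = cells with positive control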
# * marks the source's active call; other numbers are inactive results. Shown are actives, neighbours in structure and some others; about 3.5% of the full set was active somewhere.
SMILES,MITF primary,TEAD-YAP inh,FBW7 activator,GPR151 ag
CCOC(=O)C1=C(C(=O)OCC)SC2(S1)C(C(=O)OCC)=C(C(=O)OCC)SC1=C2c2cc(C)ccc2N(C)C1(C)C,-8,-2,1,0
O=C(NCCn1ccc2ccccc21)c1cc([N+](=O)[O-])ccc1Cl,11,33*,0,0
O=C(COc1ccccc1)N1CCN(c2ccc(Nc3ccccn3)nn2)CC1,8,10,-1,0
CC(C)OC(=O)CSc1nc2c(c(-c3ccc(O)cc3)c1C#N)CCCC2,4,48*,0,1
COc1ccc(CCNC(=O)CN(c2cc(C)ccc2OC)S(C)(=O)=O)cc1,11,-2,0,-1
COc1ccccc1C1C(C(=O)OC2CCCC2)=C(C)NC2=C1C(=O)CC(c1ccccc1)C2 (stereo unspecified),2,-2,2.6*,1
CN(C)c1ccc(/C=C/c2ccc3ccccc3n2)cc1,-35,93*,1,-10
N#Cc1c(NC(=O)c2ccc([N+](=O)[O-])cc2[N+](=O)[O-])sc2c1CCCC2,-19,2,0,0
NC(=O)/C(=N\O)c1nc(-c2ccc(Cl)cc2)cs1,21,32*,0,-2
Cc1ccc(/C=C2\CC/C(=C\c3ccc(C)o3)C2=O)o1,58*,9,0,-1
COCc1c(C(=O)OCC(=O)c2ccc(Br)s2)oc2ccccc12,-7,0,0,0
O=[N+]([O-])c1cccc(Cl)c1CSc1nnnn1-c1cccc2ccccc12,14,4,0,0
Cc1cc(=O)n(CC(=O)Nc2ccc(Cl)cc2)c(-n2nc(C)cc2C)n1,2,11,0,3
COc1ccccc1N1CCN(c2ncnc3c2cnn3-c2ccc(C)cc2C)CC1,5,58*,0,0
Cc1nnc(N/N=C/c2c(O)ccc3ccccc23)[nH]c1=O,-18,89*,0,0
c1ccc(-c2cc(NCc3ccco3)nc(-c3ccccn3)n2)nc1,111*,59*,-1,1
Cc1[nH]c2ccccc2c1CCNC(=O)/C(=C/c1ccccc1)NC(=O)c1ccccc1Cl,-6,20,0,0
CCCN1C(=O)c2ccc(C(=O)Nc3ccc(O)cc3)cc2C1=O,10,38*,0,-1
S=c1nc(NCc2ccccc2)c2ccccc2[nH]1,-9,-7,0,1
c1cncc(-c2nc3c4ccccc4nc(N4CCC(N5CCCCC5)CC4)n3n2)c1,1,46*,0,0
Cc1ccc(NC(=O)C2CC(Cl)=CCC2C(=O)O)cc1 (stereo unspecified),20,0,1,2
CCN(CC)C(=O)C1CCCN(c2nc(NCCCN3CCCC3=O)c3ncn(-c4ccsc4)c3n2)C1 (stereo unspecified),8,35*,0,1
Oc1ccc(-c2csc(Nc3ccccc3)n2)cc1O,66*,-15,0,1
CCC(=O)Oc1ccc2c(=O)c(-c3ccc(OC)cc3)c(C)oc2c1,25,-10,0,0
COc1cccc(OCCOc2ccc(/C=C3/C(=N)N4C(c5ccccc5)=CSC4=NC3=O)cc2)c1,3,-7,0,-1
SMILES,MITF primary,TEAD-YAP inh,FBW7 activator,GPR151 ag
COc1cc(/C=C(\C#N)C(=O)Nc2ccc(Cl)cc2)cc([N+](=O)[O-])c1O,23,8,1,-1
CCOC(=O)c1csc2c1CCC/C2=N/O,-6,51*,0,0
CCOc1ccc(-c2cn(S(=O)(=O)c3cc(Cl)sc3Cl)nc2N)cc1,-11,-3,0,0
CC(=O)Nc1ccc(Nc2nc(Nc3ccc(N4CCOCC4)cc3)ncc2C)cc1,11,12,0,2
COC(=O)C1CC(=O)N(Cc2ccccc2)C1 (stereo unspecified),-5,6,0,1
CCN(CCO)c1ccc(NC(=S)Nc2ccccc2F)cc1,8,66*,0,-9
COc1cccc(C2N(c3ccccc3)N=C(C(C)=O)N2c2ccc(C)c(C)c2)c1OCc1ccccc1 (stereo unspecified),-23,54*,0,1
Oc1ccc(C=Nc2cccc3cnccc23)c(O)c1O,61*,8,-1,2
COc1ccc(CC(=O)N2CCC[C@@H](Cn3nc(-c4cccs4)ccc3=O)C2)cc1,0,5,0,-1
CCOC(=O)c1sc2nc(-c3ccc(Cl)cc3)cn2c1C,-13,-42,0,2
O=C1NC(=S)N/C1=C\C=C\c1ccc([N+](=O)[O-])o1,78*,89*,0,2
COc1cccc(CN2CCC(N(C)C(C)c3cccs3)CCC2=O)c1 (stereo unspecified),1,-1,0,-1
COc1ccc(-c2cc3ccc(O)cc3oc2=O)cc1,-8,70*,2,-10
COc1cc(/C=N/NC(=O)COc2ccccc2[N+](=O)[O-])ccc1OC(=O)c1ccccc1,-9,-10,0,-1
NC(=O)c1ccccc1Nc1cc(NC(=O)Cc2ccc3c(c2)OCO3)ncc1F,0,21,0,2
C=CCc1cccc2cc(C(=O)Nc3ccccc3C)c(=O)oc12,5,7,0,-1
COc1ccc(Cc2cnc(NC(=O)c3sc4ccccc4c3Cl)s2)cc1,-22,48*,0,2
O=C(Nc1ccccc1Br)c1cc([N+](=O)[O-])ccc1N1CCOCC1,-9,50*,0,1
CNc1nc(-c2ccc3c(c2)CC(C)N3S(C)(=O)=O)cs1 (stereo unspecified),-2,44*,0,-1
CCCC(=O)Nc1nn2c(CCC)nnc2s1,0,-4,0,0
O=C(Nc1nc(CCC(=O)N2CCCCCC2)cs1)NC1CCCCC1,-2,41*,0,2
COCCNC(=O)CCSc1nc(-c2ccco2)cc(C(F)(F)F)n1,3,4,0,3
COc1ccccc1NC(=O)c1ccc(SCC(=O)N2CCC3(CC2)OCCO3)c([N+](=O)[O-])c1,-1,38*,0,1
CC(C)(C)c1ccc(-c2cn(-c3ccccc3)c3[n+]2CCCS3)cc1,4,84*,0,1
CCOc1cccc(C2CC(c3cccc(OC)c3)=NC(C(C)C)N2)c1O (stereo unspecified),3,36*,0,0
SMILES,MITF primary,TEAD-YAP inh,FBW7 activator,GPR151 ag
CCOc1ccc(C)cc1S(=O)(=O)Nc1ccc(I)cc1,-5,42*,0,1
CC(C)(C)c1ncn(-c2ccc(Nc3nccc(-c4cn[nH]c4)n3)cc2)n1,2,63*,0,0
CCOc1ccc(OCCCNCCO)cc1,18,13,0,-2
CCOC(=O)C(C)Oc1ccc2cc(-c3ccccc3)c(=O)oc2c1 (stereo unspecified),-4,18,2.3*,-4
NC(=O)c1ncccc1Nc1ccnc(Nc2ccc(N3CCOCC3)cc2)c1,35,49*,0,0
CCOC(=O)C1=C(CC)NC(CC)=C(C(=O)OCC)C1C(=O)O,7,-2,0,1
Cc1ccc(NC2OC(C)C(O)C(O)C2O)cc1C (stereo unspecified),4,11,2.5*,-2
O=c1cc(-c2ccccc2)[nH]n1-c1nc2ccccc2[nH]1,40,16,-1,-1
COc1ccc(NC(=O)Nc2ccc(CN3CCN(C)CC3)cc2)cc1,8,-45,0,0

# Screening results as filed in PubChem BioAssay.
